# GDH-TPI counter-1: inhibits GDH-TPI coupling enzymes, artifact for Mtb FBA screen; inhibition, % at 4.8 µM; GDH-TPI coupled enzyme counterscreen, NADH absorbance; actives 1.2% (n = 360,000); in the data active = inhibition above about 30%;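 note: 0% = DMSO wells and 100% = wells lacking the enzyme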
# UGM FP inh: inhibitors of M. tuberculosis UDP-galactopyranose mutase. inhibition, % at 10 µM. P9WIQ1. AID 504406. purified UGM, fluorescence polarization probe displacement. actives 0.06% (n = 320,000); in the data active = inhibition above about 10%, passing the limit was not always enough
# Rv3671c inh: inhibits the M. tuberculosis serine protease Rv3671c; inhibition, % at 5.96 µM; actives 0.048% (n = 320,000); P9WHR9; in the data active = inhibition above about 38%;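 note: extracellular domain of Rv3671c used as enzyme; 0% = enzyme with DMSO and 100% = no enzyme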
# FBA Mtb inh: inhibitors of M. tuberculosis fructose-bisphosphate aldolase. P9WQA3. purified M. tuberculosis FBA, fluorescence read-out. inhibition, % at 1 µM. actives 2.3% (n = 360,000). AID 588726;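 note: 0% = vehicle and 100% = reference inhibitor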
# Target sequence (P9WQA3 whole entry, looked up): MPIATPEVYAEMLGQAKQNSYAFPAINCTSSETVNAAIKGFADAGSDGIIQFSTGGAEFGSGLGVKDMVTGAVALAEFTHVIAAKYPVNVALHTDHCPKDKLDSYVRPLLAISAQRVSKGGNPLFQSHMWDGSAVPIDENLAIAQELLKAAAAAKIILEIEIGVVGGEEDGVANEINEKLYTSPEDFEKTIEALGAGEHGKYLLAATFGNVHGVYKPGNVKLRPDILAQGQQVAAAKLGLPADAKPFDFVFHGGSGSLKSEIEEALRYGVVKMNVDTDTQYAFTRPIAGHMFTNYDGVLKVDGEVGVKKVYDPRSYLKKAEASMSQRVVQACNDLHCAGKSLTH
# Mtb FBA inh conf: Mtb FBA inhibition, confirmed. purified M. tuberculosis FBA, fluorescence read-out. inhibition, % at 1 µM. shares compounds with FBA Mtb inh. actives 78% (n = 5,600);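 note: 0% = vehicle wells and 100% = reference inhibitor wells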
# GDH-TPI counter-2: inhibits GDH-TPI coupling enzymes, flagging Mtb FBA hits; shares compounds with FBA Mtb inh; GDH-TPI coupled enzyme counterscreen, fluorescence; inhibition, % at 1 µM; actives 81% (n = 5,600); AID 652141; in the data active = inhibition above about 10%
# GDH-TPI DR: GDH-TPI dose response counter-screen for Mtb FBA | shares compounds with FBA Mtb inh | GDH-TPI coupled enzyme assay, fluorescence, artifact counterscreen | IC50, µM | actives 79% (n = 170); call rule not given here
# * marks the source's active call; other numbers are inactive results; / = no result shown; + = active, no number. The list is not random: actives were taken first. Their share in the collection is about 3.5%. Cut-off read from the data, not from the text of the source, unless noted: active = inhibition above about 27%; inactive = the rest.
SMILES,GDH-TPI counter-1,UGM FP inh,Rv3671c inh,FBA Mtb inh,Mtb FBA inh conf,GDH-TPI counter-2,others
O=C(COC(=O)CNC(=O)c1ccccc1)Nc1ccc(Cl)cn1,-6,2,-1,0,/,/,
Cc1c(C)c2ccc(OC(C)C(=O)NCCCN3CCOCC3)c(C)c2oc1=O (configuration not stated),-1,0,4,32*,74*,60*,
C=CCn1c(C)cc(C(=O)Cn2c(C(C)O)nc3ccccc32)c1C (configuration not stated),7,0,9,74*,156*,119*,
COc1ccc(-c2oc3ncnc(NCCCN(C)C)c3c2-c2ccc(OC)cc2)cc1,16,-3,2,46*,69*,72*,
CCOC(=O)C(C)Sc1nc(-c2ccco2)cc(C(F)(F)F)c1C#N (configuration not stated),3,-2,-5,29*,124*,95*,
O=C(c1cccnc1)N1CCC(Oc2ccc(C(=O)N3CCCC(O)C3)cc2)CC1 (configuration not stated),3,-3,-7,28*,58*,30*,
Cc1nn(-c2ccccc2)c(C)c1NC(=O)COC(=O)c1cccc(OC(F)F)c1,-3,-4,2,1,/,/,
CCc1cccc(NC(=O)CNC(=O)N2CC(=O)Nc3ccccc32)c1,5,1,7,0,/,/,
COc1ccccc1NS(=O)(=O)c1cc(NC(=O)c2[nH]c(C)c(C(C)=O)c2C)ccc1N1CCOCC1,14,5,-94,1,/,/,
CCCn1nc2cc(C(=O)NCC34CC5CC(CC(C5)C3)C4)ccc2c1OCC,9,2,6,29*,4,-3,
CN(CCOc1ccc(Cl)cc1)C(=O)c1cccc(S(=O)(=O)N2CCN(c3ccccc3)CC2)c1,-10,/,/,-2,/,/,
CCn1c(-c2sc(-c3ccccc3)nc2C)n[nH]c1=S,5,2,-3,6,/,/,
COc1ccc(S(=O)(=O)N(C)c2ccc(C(=O)NCC3CCCO3)cc2)cc1OC (configuration not stated),6,0,-7,1,/,/,
Nc1cc2c3ccccc3ccc2c2ccccc12,11,/,/,62*,+,+,
COc1ccc(C(=O)NCc2ccccc2CN2CCCC2)cc1S(=O)(=O)N1CCOCC1,-2,/,/,0,/,/,
O=C(N/N=C/c1cc(Br)c(Br)o1)C(O)c1ccccc1 (configuration not stated),11,0,2,1,/,/,
CCOCCCNC(=O)c1cc2c(=O)n3cccc(C)c3nc2s1,15,2,-8,24,/,/,
CC1(C)Oc2ccc3ccc(=O)oc3c2/C(=C/O)C1=O,20,8,6,44*,153*,119*,
CC1(C(=O)N(CC(=O)NC2CCCC2)Cc2ccc(Cl)cc2)CC(=O)N=C2C=CC=CN21 (configuration not stated),10,-2,0,89*,+,+,
CCOc1ccc(-c2nc(C#N)c(N3CCN(C)CC3)o2)cc1,33*,1,-5,69*,+,+,
O=c1nc(N/N=C/c2c[nH]c3ccccc23)cn[nH]1,28,4,8,-6,/,/,
Cc1cc(NC(=O)C(Cl)Cl)cc2c1OCO2,-2,/,/,-1,/,/,
Cc1nc(-c2ccccc2)ccc1C(=O)O,0,3,-2,1,/,/,
NC(=O)c1c(NC(=O)C2c3ccccc3Oc3ccccc32)sc2c1CCCCC2,6,-2,-5,0,/,/,
O=C(Nc1cccc2ccccc12)N1CC=C(c2ccccc2)CC1,-1,-1,3,33*,55*,68*,
CCCCCCn1c(-c2cccs2)n[nH]c1=S,183*,-4,-10,48*,-4,-7,
Cc1cc(C)c(NC(=O)c2cn3c4c(c(N5CCN(C)CC5)c(F)cc4c2=O)OCC3C)c(C)c1 (configuration not stated),6,/,-7,28*,+,+,
COc1cc2c(ccc3c4cc(OC)c(OC)cc4c[n+](C)c23)cc1O,28,/,/,-5,/,/,
CC(=O)N/C(=C\c1ccccc1)C(=O)OC/C=C/c1ccccc1,2,-5,9,0,/,/,
COC(=O)c1ccc2nc(-c3ccc(S(C)(=O)=O)cc3)cn2c1,-6,-3,1,36*,141*,142*,
